Laboratory results reported in PubChem BioAssay (Tox21).
Results filed as inconclusive are left out. Active and inactive are the calls of the source. Unless noted, the call rests on the fitted dose curve; in most records, active means well fitted curve in the direction sought with a large enough effect in the repeat runs; inconclusive means weak or mixed curves; inactive means no such curve, though single readings can be large; an effect the other way counts as inactive or inconclusive.

Key:
[1] = qHTS assay for small molecule agonists of the p53 signaling pathway - cell viability (AID 651633; calls by dose curve;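 further: p53RE-bla HCT reporter cells with a stable beta-lactamase p53 reporter; series mostly up to about 83 µM; nearly all actives have a fitted effect of over 30% in size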)
How it was run: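 Viability counter-read: CellTiter-Glo luminescence (30 min, room temperature) in the same p53RE-bla plates. These plates had been exposed to compounds for 16 h at 37 C.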

[2] = qHTS assay for small molecules that induce genotoxicity in human embryonic kidney cells expressing luciferase-tagged ATAD5 - cell viability (AID 651634; calls by dose curve; further: nearly all actives have a fitted effect of over 25% in size)
How it was run: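 Cytotoxicity counter-readout: after 15.5 hr compound treatment at 37C, live-cell protease activity in ATAD5-luciferase HEK293T cells measured by CellTiter-Fluor fluorescence, 30 min development at 37C.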

[3] = qHTS assay for small molecule disruptors of the mitochondrial membrane potential - cell viability (AID 720634; calls by dose curve;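 further: human HepG2 liver cancer cells; series mostly up to about 83 µM; nearly all actives have a fitted effect of over 20% in size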)
How it was run: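 Cytotoxicity was quantified from ATP content by CellTiter-Glo luminescence in the same wells as the MMP dye read-out. HepG2 (2,000 cells/well) were plated overnight and exposed to compounds for 1 hr at 37 C.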

[4] = qHTS assay for small molecule disruptors of the mitochondrial membrane potential (AID 720635)
How it was run: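 Mitochondrial membrane potential tracked with Mito-MPS dye, red aggregates (ex 540/em 590 nm) against green monomers (ex 490/em 535 nm). Compound treatment 1 hr at 37C, dye 30 min in HepG2.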

[5] = qHTS assay to test for compound auto fluorescence at 590 nm (red) in HepG2 cells (AID 720674)
How it was run: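 We screened compounds on adherent HepG2 cells, incubating them for an hour at 37 C in 5% CO2 before reading emission at 590 nm under 540 nm excitation; values reflect equivalence to Rose Bengal sodium fluorescence.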

[6] = qHTS assay to test for compound auto fluorescence at 535 nm (green) in HepG2 cells (AID 720675)
[7] = qHTS assay to test for compound auto fluorescence at 590 nm (red) in HEK293 cells (AID 720679)
How it was run: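 We plated HEK293 cells in 10% dialyzed FBS medium, let them adhere for 4-5 hr, then added 23 nL compound. Overnight at 37C and 5% CO2 preceded fluorescence measurement at 540/590nm.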

[8] = qHTS assay to test for compound auto fluorescence at 460 nm (blue) in HEK293 cells (AID 720678)
How it was run: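 Triamterene serves as the blue fluorophore standard. Compound signal at 405/460 nm is read in HEK293 wells (2,000 cells, 10% dialyzed FBS) after overnight treatment at 37C.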

[9] = qHTS assay for small molecules that induce genotoxicity in human embryonic kidney cells expressing luciferase-tagged ATAD5 (AID 651632); further: nearly all actives have a fitted effect of over 15% in size
How it was run: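 A rise in luciferase signal from ATAD5-tagged HEK293T cells marks genetic stress. Cells were exposed to compounds for 16 hr at 37C, 5% CO2, then luciferase was quantified after a 30 min room-temperature incubation with Amplite.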
On the % scale 0 is the no-effect control and ±100 the full control effect.

CCCC(C)C1(CC)C(=O)N=C(S)NC1=O (configuration not stated)
inactive: Potency [1] | Potency [2] | Potency [3] | Potency [4] | outcome [5] | outcome [6] | outcome [7]

CS(=O)(=O)c1ccc(C(=O)C2C(=O)CCCC2=O)c(Cl)c1COCC(F)(F)F
inactive: Potency [1] | Potency [2] | Potency [3] | outcome [5] | outcome [6] | outcome [7]

C(COCC1CO1)OCC1CO1 (configuration not stated)
inactive: Potency [1] | Potency [2] | Potency [3] | outcome [5] | outcome [6] | outcome [8] | outcome [7]

C[C@@H](N)[C@@H](O)c1ccccc1
inactive: Potency [3] | fluorescence, relative to Rose Bengal [5] -0.248% [at 18.6 µM] | fluorescence, % of fluorescein control [6] -0.0859% [at 18.6 µM] | fluorescence, % of triamterene [8] 0.0027% [at 18.6 µM] | fluorescence, % of fluorescent control [7] -0.083% [at 18.6 µM]

CN1C(=O)COc2c(C(=O)NC3CN4CCC3CC4)cc(Cl)cc21 (configuration not stated)
inactive: outcome [9] | Potency [2] | Potency [3] | outcome [5] | outcome [6] | outcome [8] | outcome [7]

O=C(O)C(Br)(Br)Br
inactive: Potency [1] | Potency [2] | Potency [3] | Potency [4] | outcome [5] | outcome [6] | outcome [8] | outcome [7]

CCN[C@H](C)Cc1cccc(C(F)(F)F)c1
inactive: outcome [9] | Potency [2] | Potency [3] | outcome [5] | outcome [6] | outcome [8] | outcome [7]

CN(C)CCN(C)C
inactive: outcome [9] | Potency [2] | Potency [3] | outcome [5] | outcome [6] | outcome [7]

Cc1ccc(Cl)c(O)c1
inactive: outcome [9] | Potency [1] | Potency [2] | Potency [3] | outcome [5] | outcome [6] | outcome [7]

COc1ccc(C=O)cc1O
inactive: outcome [9] | Potency [2] | Potency [3] | outcome [5] | outcome [6] | outcome [8] | outcome [7]

C#CC(C)(C)O
inactive: Potency [1] | Potency [2] | Potency [3] | outcome [5] | outcome [6] | outcome [7]

CCC(=O)c1ccc(Cl)cc1
inactive: Potency [2] | Potency [3] | outcome [5] | outcome [6] | outcome [8] | outcome [7]

CCOC(=O)COc1ccc(Cl)cc1Cl
inactive: outcome [9] | Potency [1] | Potency [2] | Potency [3] | outcome [5] | outcome [6] | outcome [7]

NNCc1ccccc1
inactive: Potency [1] | Potency [2] | Potency [3] | outcome [5] | outcome [6] | outcome [7]

ClCCCCCCCl
inactive: outcome [9] | Potency [2] | Potency [3] | outcome [5] | outcome [6] | outcome [7]

CC(O)CCl (configuration not stated)
inactive: outcome [9] | Potency [2] | Potency [3] | outcome [5] | outcome [6] | outcome [8] | outcome [7]

CN(C)C1CCCCC1
inactive: Potency [1] | Potency [2] | Potency [3] | outcome [5] | outcome [6] | outcome [8] | outcome [7]

CCC1(c2cccc(O)c2)CCCCN(C)C1 (configuration not stated)
inactive: outcome [9] | Potency [1] | Potency [2] | Potency [3] | fluorescence, relative to Rose Bengal [5] 0.128% [at 18.6 µM] | fluorescence, % of fluorescein control [6] 0.0413% [at 18.6 µM] | fluorescence, % of triamterene [8] 0.018% [at 18.6 µM] | fluorescence, % of fluorescent control [7] 0.162% [at 18.6 µM]

C=CCN1CC[C@]23CCCC[C@H]2[C@H]1Cc1ccc(O)cc13
inactive: outcome [9] | Potency [1] | Potency [2] | outcome [5] | outcome [6] | outcome [8] | outcome [7]

N#CN
inactive: outcome [9] | Potency [1] | Potency [2] | Potency [3] | outcome [5] | outcome [6] | outcome [8] | outcome [7]

O=C(O)c1c(Cl)ccc2cc(Cl)cnc12
inactive: outcome [9] | Potency [2] | Potency [3] | outcome [5] | outcome [6] | outcome [8] | outcome [7]
